{"source": "PubChem BioAssay (EPA / NIEHS)", "key": {"[1]": {"assay": "BSK_BT_PBMCCytotoxicity: PBMC Cytotoxicity Assessment in the BioMAP Diversity Plus: BT Assay (AID 2284225);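 also: PBMC viability measured by Alamar Blue dye reduction fluorescence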", "conditions": "primary human B cells with PBMC", "in_short": "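Primary human co-culture of B cells and PBMC, pre-dosed 1 h then activated with SEB and TSST-1. Cytotoxicity is taken from Alamar Blue dye reduction, added for 6 h at the end of a 90 h incubation.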"}, "[2]": {"assay": "CCTE_Mundy_HCI_Cortical_NOG_NeuriteCount: CCTE's Neurite Outgrowth Assay in rat cortical cells for Neurite Count, Mundy Lab (AID 2284212);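 also: cells fixed about two days after chemical exposure began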", "in_short": "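Rat cortical primary cells; compound added 2 h post-plating, 1/10 dilution of working solution. Anti-betaIII-tubulin/AF488 ICC; ArrayScan neurite count vs DMSO.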"}, "[3]": {"assay": "CCTE_Mundy_HCI_Cortical_NOG_NeuriteLength: CCTE's Neurite Outgrowth Assay in rat cortical cells for Neurite Length, Mundy Lab (AID 2284213)", "in_short": "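First, rat primary cortical cells were plated and, 2 h later, given test chemical as a 1/10 dilution. Finally, βIII-tubulin immunostaining enabled automated imaging of neurite length.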"}, "[4]": {"assay": "CCTE_Mundy_HCI_Cortical_Synap_Neur_Matur_NeuriteLength: CCTE's Synaptogenesis and Neurite Maturation Assay in rat cortical cells for Neurite Length, Mundy Lab (AID 2284214)", "in_short": "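DMSO-normalised neurite length, from high-content imaging of anti-MAP2-stained rat cortical cells fixed at DIV 12. Glia were suppressed with AraC (DIV 5) before chemical exposure from DIV 7.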"}, "[5]": {"assay": "CCTE_Mundy_HCI_Cortical_Synap_Neur_Matur_NeuriteSpotCountPerNeuron: CCTE's Synaptogenesis and Neurite Maturation Assay in rat cortical cells for Neurite Spot Count per Neuron Count, Mundy Lab (AID 2284215)", "in_short": "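Rat primary cortical cells received AraC at DIV 5, then chemicals with a media change at DIV 7, and were fixed at DIV 12. Synaptophysin puncta on MAP2-stained neurites per neuron were counted by high-content imaging, fitted relative to DMSO.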"}, "[6]": {"assay": "CCTE_Mundy_HCI_Cortical_Synap_Neur_Matur_SynapseCount: CCTE's Synaptogenesis and Neurite Maturation Assay in rat cortical cells for Synapse Count, Mundy Lab (AID 2284218)", "in_short": "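Endpoint: synapses/neuron by HCI (synaptophysin puncta on MAP2-labelled neurites, Hoechst nuclei). Rat primary cortical cells, AraC DIV 5, dosed DIV 7, fixed DIV 12; DMSO negative control.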"}, "[7]": {"assay": "CCTE_Mundy_HCI_Cortical_Synap_Neur_Matur_NeuriteCount: CCTE's Synaptogenesis and Neurite Maturation Assay in rat cortical cells for Neurite Count, Mundy Lab (AID 2284222);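 also: exposure from day 7 to day 12 in vitro with readout at day 12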", "in_short": "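Chemical exposure runs DIV 7–12 in rat cortical cultures, glia suppressed by AraC at DIV 5; measurement is at DIV 12. Imaging-derived neurite counts are fitted against DMSO baseline.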"}, "[8]": {"assay": "CCTE_Mundy_HCI_Cortical_Synap_Neur_Matur_CellBodySpotCount: CCTE's Synaptogenesis and Neurite Maturation Assay in rat cortical cells for Cell Body Spot Count, Mundy Lab (AID 2284223)", "in_short": "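Rat primary cortical cultures received AraC at DIV 5 to arrest glia, were dosed with chemical at DIV 7 with media change, and were fixed at DIV 12 (288.33 h). Synaptophysin puncta on MAP2-positive cell bodies per neuron were counted by high-content imaging versus DMSO.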"}, "[9]": {"assay": "CCTE_Mundy_HCI_hNP1_Pro_ResponderAvgInten: CCTE's Proliferation Assay in human neuroprogenitor cells, Mundy Lab (AID 2284224; active = hit-call score of the fitted dose curve at least 0.9, where 1 is the maximum)", "in_short": "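Proliferation was scored as BrdU labelling intensity in human neural progenitors derived from WA09 embryonic cells, measured 26.25 hours after chemical dosing. Activity was fitted relative to DMSO.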"}}, "note": "Values joined by “and” are separate entries in the source; they are usually repeats but may differ in a detail not shown here. Equal entries are not always repeated. Inconclusive results are not listed. Some compounds were tested as several samples or in several runs, with calls that do not always agree. Active and inactive are the calls of the source. The calls were made as follows, unless noted: active = hit-call score of the fitted dose curve at least 0.9, where 1 is the maximum; inactive = score below 0.9."}
{"compound": "O=C1OC2(c3ccc(O)cc3Oc3cc(O)ccc32)c2ccccc21", "values": [{"measurement": "outcome", "setting": "[1]", "result": "inactive"}]}
{"compound": "C=C(F)C(=O)OC(C(F)(F)F)C(F)(F)F", "values": [{"measurement": "outcome", "setting": "[1]", "result": "inactive"}]}
{"compound": "CCC(=O)OCC=Cc1ccccc1", "values": [{"measurement": "outcome", "setting": "[1]", "result": "inactive"}]}
{"compound": "CC(C)Cc1ccc(C(C)C(=O)O)cc1", "note": "(configuration not stated)", "values": [{"measurement": "outcome", "setting": "[2]", "result": "inactive"}, {"measurement": "outcome", "setting": "[3]", "result": "inactive"}, {"measurement": "outcome", "setting": "[4]", "result": "inactive"}, {"measurement": "outcome", "setting": "[5]", "result": "inactive"}, {"measurement": "outcome", "setting": "[6]", "result": "inactive"}, {"measurement": "outcome", "setting": "[7]", "result": "inactive"}, {"measurement": "outcome", "setting": "[8]", "result": "inactive"}, {"measurement": "outcome", "setting": "[9]", "result": "inactive"}, {"measurement": "outcome", "setting": "[1]", "result": "inactive"}]}
{"compound": "CCOC(=O)CCCCCCCCC(=O)OCC", "values": [{"measurement": "outcome", "setting": "[1]", "result": "inactive"}]}
{"compound": "C=C(C)C(=O)OCCC(F)(F)C(F)(F)C(F)(F)C(F)(F)C(F)(F)C(F)(F)C(F)(F)C(F)(F)F", "values": [{"measurement": "outcome", "setting": "[1]", "result": "inactive"}]}
{"compound": "CC(C)(C)c1cccc(O)c1", "values": [{"measurement": "outcome", "setting": "[1]", "result": "inactive"}]}
{"compound": "CCCCCCCC1CCCC1=O", "note": "(configuration not stated)", "values": [{"measurement": "outcome", "setting": "[1]", "result": "inactive"}]}
{"compound": "CC=CC(=O)C1=C(C)C=CCC1(C)C", "values": [{"measurement": "outcome", "setting": "[1]", "result": "inactive"}]}
{"compound": "O=S1(=O)CC(Cl)(Cl)C(Cl)(Cl)C1", "values": [{"measurement": "AC50", "setting": "[1]", "result": "0.874 µM (active)"}]}
{"compound": "COc1ccccc1NC(=O)CC(C)=O", "values": [{"measurement": "outcome", "setting": "[1]", "result": "inactive"}]}
{"compound": "c1ccc2scnc2c1", "values": [{"measurement": "outcome", "setting": "[2]", "result": "inactive"}, {"measurement": "outcome", "setting": "[3]", "result": "inactive"}, {"measurement": "outcome", "setting": "[4]", "result": "inactive"}, {"measurement": "outcome", "setting": "[5]", "result": "inactive"}, {"measurement": "outcome", "setting": "[6]", "result": "inactive"}, {"measurement": "outcome", "setting": "[7]", "result": "inactive"}, {"measurement": "outcome", "setting": "[8]", "result": "inactive"}]}
{"compound": "CC(=O)OCC=C(C)CCC=C(C)CCC=C(C)C", "values": [{"measurement": "AC50", "setting": "[1]", "result": "33.2 µM (active)"}]}
{"compound": "CC1(C)[C@H](C=C(Cl)Cl)[C@H]1C(=O)OCc1cccc(Oc2ccccc2)c1", "values": [{"measurement": "outcome", "setting": "[1]", "result": "inactive"}]}
{"compound": "CC(=O)CCC=C(C)CCC=C(C)C", "values": [{"measurement": "outcome", "setting": "[1]", "result": "inactive"}]}
{"compound": "O=C(O)C(F)(F)OC(F)(F)C(F)(F)OC(F)(F)C(F)(F)C(F)(F)C(F)(F)F", "values": [{"measurement": "AC50", "setting": "[1]", "result": "22.1 µM (active)"}, {"measurement": "outcome", "setting": "[1]", "result": "inactive"}]}
{"compound": "OCC(F)(OC(F)(F)C(F)(OC(F)(F)C(F)(F)C(F)(F)F)C(F)(F)F)C(F)(F)F", "note": "(configuration not stated)", "values": [{"measurement": "AC50", "setting": "[1]", "result": "2.62 µM (active) and 5.68 µM (active)"}]}
